Test results: PubChem BioAssay (NCI)
Compounds without any hit were thinned out: in the full panel of roughly 83,000, 20% have a hit.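 Interpretation: 100, growth as untreated; towards 0, rising growth inhibition; 0, no net growth; 0 to -100, cell death. Compounds scoring below 10 were considered active.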 Unmarked numbers belong to inactive results. Activity calls are given as the source filed them.

Key:
Assay in all cases: NCI-60 one-dose screen, 48 h (100 = growth as untreated, 0 = no growth, -100 = all killed)
SK-MEL-2 melanoma = conditions: 10 µM unless noted
EKVX NSCLC = conditions: 10 µM unless noted
SN12C renal = conditions: 10 µM unless noted
UO-31 renal = conditions: 10 µM unless noted
TK-10 renal = conditions: 10 µM unless noted
ACHN renal = conditions: 10 µM unless noted
CAKI-1 renal = conditions: 10 µM unless noted
A498 renal = conditions: 10 µM unless noted
CCRF-CEM leukemia = conditions: 10 µM unless noted
MOLT-4 leukemia = conditions: 10 µM unless noted
SR leukemia = conditions: 10 µM unless noted
RPMI-8226 leukemia = conditions: 10 µM unless noted
OVCAR-8 ovarian = conditions: 10 µM unless noted
OVCAR-5 ovarian = conditions: 10 µM unless noted
OVCAR-4 ovarian = conditions: 10 µM
SK-OV-3 ovarian = conditions: 10 µM unless noted
IGROV1 ovarian = conditions: 10 µM unless noted
OVCAR-3 ovarian = conditions: 10 µM unless noted
NCI/ADR-RES ovarian = conditions: 10 µM unless noted
HS 578T breast = conditions: 10 µM unless noted

Row | Compound | growth (SK-MEL-2 melanoma) | growth (EKVX NSCLC) | growth (SN12C renal) | growth (UO-31 renal) | growth (TK-10 renal) | growth (ACHN renal) | growth (CAKI-1 renal) | growth (A498 renal) | growth (CCRF-CEM leukemia) | growth (MOLT-4 leukemia) | growth (SR leukemia) | growth (RPMI-8226 leukemia) | growth (OVCAR-8 ovarian) | growth (OVCAR-5 ovarian) | growth (OVCAR-4 ovarian) | growth (SK-OV-3 ovarian) | growth (IGROV1 ovarian) | growth (OVCAR-3 ovarian) | growth (NCI/ADR-RES ovarian) | growth (HS 578T breast)
1 | CCCCN(CCCC)CC(O)c1ccc(OCc2ccccc2)c2ccccc12 (configuration not stated) | 99.4% | 75.5% | 94.6% | 28.9% | 78.2% | 71.7% | 26.3% | 97.2% | 72.7% | 15.8% | 9.33% (active) | 77.3% | 89.6% | 98.4% | 93.3% | 92.4% | 61.8% | 69.2% | 77.7% | 
2 | CCN=C1C=CC(=C(c2ccc(N(CC)CC)cc2)c2ccc(N(CC)CC)cc2)c2ccccc21 | -76.3% (active) | -40% (active) | -34.2% (active) | -65.4% (active) | -51.9% (active) | -94.9% (active) | -86.3% (active) | -89.3% (active) | 1.05% (active) | -25.7% (active) | -7.85% (active) | -39.8% (active) | -52.7% (active) | -40.1% (active) | -18.4% (active) | -70.2% (active) | -56.7% (active) |  | -16.3% (active) | -20.1% (active)
3 | COc1ccc2nc3c(cc2c1)C(=O)CC(c1ccccc1)C3 (configuration not stated) | 70% | 44.5% | 40.7% | 34.5% | 64% | 43.9% | 31.3% | -13.5% (active) | 10.7% | 17.8% | 17.7% | 55.4% | 39% | 61.2% | 92.7% | 52.2% | 35.8% | -7.18% (active) | 13.2% | 
4 | COc1ccc2nc3c(cc2c1)C(=O)CC(C(F)(F)F)C3 (configuration not stated) | 83.9% | 55.9% | 42.1% | 46.6% | 69.2% | 49.2% | 37.1% | -7.7% (active) | 9.88% (active) | 15.3% | 16.4% | 93.3% | 40% | 57.7% | 95.7% | 56.8% | 36.6% | 5.3% (active) | 18.9% | 
5 | CCOc1cccc2c(NC(C)CCCN(CC)CC)c(C)cnc12 (configuration not stated) | 105% | 104% | 95.2% | 73.3% | 101% | 109% | 103% | 97.7% | 108% | 93.2% | 96.6% | 107% | 103% | 106% | 108% | 95.8% | 102% | 110% | 114% | 
6 | CCCCCCCCCCCCNC(=S)N/N=C/c1ccccc1O | 80.8% | 89.1% | 69.4% | 37.6% | 128% | 77.1% | 65.4% | 94.3% | 46.1% | 52.4% | 44% | 55.4% | 77.9% | 99.1% | 65.2% | 102% | 65.1% |  | 77.1% | 91.7%
7 | Nc1nc(SCc2cccc([N+](=O)[O-])c2)c2[nH]cnc2n1 | 96% | 90.9% | 94.9% | 64.7% | 90.4% | 99.6% | 84% | 82.1% | 95% | 91.4% | 95.6% | 91.8% | 96.5% | 101% | 99.3% | 109% | 89.2% |  | 97.6% | 99.9%
8 | COc1cccc(-c2[nH]c(=S)ncc2C(=O)c2ccccc2)c1 | 99.9% | 86.9% | 94.4% | 75.9% | 100% | 91.1% | 58.9% | 75% | 93.7% | 76.8% | 28.3% | 113% | 97.4% | 93.8% | 94.9% | 107% | 77.2% | 83.2% | 91.8% | 
9 | O=C1Cc2c(sc3c(F)cccc23)C(c2ccccc2[N+](=O)[O-])N1 (configuration not stated) | 126% | 85.2% | 99.1% | 69.6% | 142% | 101% | 75.1% | 115% | 110% | 106% | 99.4% | 95.4% | 107% | 108% | 93% | 93.1% | 63.5% | 97.9% | 106% | 
10 | O=C1CC(C(F)(F)F)Cc2nc3ccc(Br)cc3cc21 (configuration not stated) | 107% | 81% | 85.8% | 59.7% | 145% | 91.5% | 75.5% | 49.7% | 98.1% | 77.8% | 75.2% | 77.5% | 95.7% | 87.2% | 74.6% | 85.7% | 73.4% | 94.2% | 95.1% | 
11 | O=C1/C(=C/c2cccc(OCc3ccccc3)c2)Oc2cc(OCCN3CCCCC3)ccc21 | 134% | 87.6% | 81.9% | 65.1% | 118% | 97.6% | 84.4% | 81.7% | 53.8% | 82.4% | -20.5% (active) | 20.8% | 92% | 81.4% | 86.2% | 121% | 71.5% | 86.3% | 82.7% | 
12 | CNc1cc(C(=O)O)nc(NC)n1 | 103% | 97.1% | 95.1% | 88.4% | 99.2% | 99.9% | 98.4% | 79.7% | 100% | 101% | 107% | 103% | 101% | 92.1% | 97.6% | 109% | 99.1% |  | 99.4% | 94.7%
13 | N#C/C(=C(/O)CCCO)c1nc2ccccc2c(=O)[nH]1 | 87.7% | 108% | 100% | 106% | 110% | 106% | 149% | 124% | 97.8% | 105% | 90.9% | 91.1% | 107% | 92.5% | 104% | 105% | 109% |  | 95% | 102%
